This is a sample that favours compounds with a hit; in the whole collection about 11% have one here.
G9a block – qHTS Assay for Inhibitors of Histone Lysine Methyltransferase G9a | AID 504332, 2011 | actives 8.8% (n = 350,000) | Potency, µM (titrated, usually from 102 µM), actives largely listed as inhibitors | G9a H3K9 monomethylation, AlphaScreen, 2 h | Histone-lysine N-methyltransferase EHMT2 (Homo sapiens), Q96KQ7; note: nearly all actives have a fitted effect of over 75% in size
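Methyltransferase reactions run at room temperature for 2 h (20 nM enzyme, 500 nM biotin-H3K9 peptide, 20 uM SAM) after a 15 min compound preincubation; product detected by AlphaScreen beads and anti-H3K9me1 antibody.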
BAZ2B inh – qHTS Assay for Inhibitors of BAZ2B | AlphaScreen BAZ2B-H3K14Ac peptide displacement | AID 504333, 2011 | Potency, µM (doses to about 114 µM), most hits filed as inhibitors | actives 4.4% (n = 360,000); note: nearly all actives have a fitted effect of over 60% in size
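BAZ2B 50 nM plus b-H3(5-23)K14Ac 50 nM, PBS pH 7.4/0.01% Tween-20, 30 min RT; compound added (max 110 uM), 30 min RT; streptavidin donor/Ni-chelate acceptor beads 10 ug/mL final, 20 min dark; AlphaScreen read.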
JMJD2A Tudor inh – qHTS Assay for Inhibitors of JMJD2A-Tudor Domain; Lysine-specific demethylase 4A (Homo sapiens), O75164; AlphaScreen JMJD2A-Tudor / H3K4me3 peptide binding; Potency, µM (highest dose often 114 µM), actives largely listed as inhibitors; actives 4.4% (n = 390,000); AID 504339, 2011; note: nearly all actives have a fitted effect of over 50% in size
HP1b chromo inh – HTS for Inhibitors of HP1-beta Chromodomain Interactions with Methylated Histone Tails. AlphaScreen HP1-beta / biotin-H3K9me3 peptide binding. Potency, µM (doses to about 114 µM), actives largely listed as inhibitors. actives 0.56% (n = 390,000); note: nearly all actives have a fitted effect of over 70% in size
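AlphaScreen: HP1-beta (50 nM) preformed 30 min with biotin-H3(1-18)K9me3 peptide (50 nM) in PBS pH 7.4, 0.01% Tween-20. Compound added for 30 min at RT, then streptavidin donor/nickel chelate acceptor beads (10 ug/mL) for 30 min.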
L3MBTL1 block – qHTS Assay for the Inhibitors of L3MBTL1; Lethal(3)malignant brain tumor-like protein 1 (Homo sapiens), Q9Y468; AlphaScreen L3MBTL1–H3K9me1 peptide binding; Potency, µM (titrated, usually from 57.1 µM), usual class: inhibitors; actives 0.66% (n = 230,000); note: nearly all actives have a fitted effect of over 60% in size
Target sequence (Q9Y468 whole entry, looked up): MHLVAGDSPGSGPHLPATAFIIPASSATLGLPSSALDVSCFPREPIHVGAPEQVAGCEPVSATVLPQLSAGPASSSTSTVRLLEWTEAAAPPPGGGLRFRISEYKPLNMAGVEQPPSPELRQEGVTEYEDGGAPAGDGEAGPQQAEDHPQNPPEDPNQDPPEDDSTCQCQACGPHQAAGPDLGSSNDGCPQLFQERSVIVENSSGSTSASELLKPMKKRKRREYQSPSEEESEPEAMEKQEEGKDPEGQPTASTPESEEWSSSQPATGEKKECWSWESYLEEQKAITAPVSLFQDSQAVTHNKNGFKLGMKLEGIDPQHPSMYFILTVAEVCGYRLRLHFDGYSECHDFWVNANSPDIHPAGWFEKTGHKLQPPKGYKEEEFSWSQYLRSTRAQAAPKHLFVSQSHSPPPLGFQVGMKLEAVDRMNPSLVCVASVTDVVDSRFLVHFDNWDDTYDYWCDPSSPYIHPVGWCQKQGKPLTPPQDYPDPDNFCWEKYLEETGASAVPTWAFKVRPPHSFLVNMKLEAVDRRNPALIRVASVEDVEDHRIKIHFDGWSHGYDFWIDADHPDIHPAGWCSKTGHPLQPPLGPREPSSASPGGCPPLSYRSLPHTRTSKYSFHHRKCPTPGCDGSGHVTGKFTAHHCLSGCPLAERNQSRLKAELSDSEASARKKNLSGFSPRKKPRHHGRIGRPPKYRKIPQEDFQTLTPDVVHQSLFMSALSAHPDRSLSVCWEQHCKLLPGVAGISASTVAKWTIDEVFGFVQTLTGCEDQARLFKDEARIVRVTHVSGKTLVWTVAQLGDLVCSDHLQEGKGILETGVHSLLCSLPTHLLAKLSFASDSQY
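AlphaScreen assay: L3MBTL1 (50 nM final) was preincubated 30 min at room temperature with biotinylated H3(1-15)K9me1 peptide (75 nM final), then 30 min with library compounds; streptavidin donor and nickel chelate acceptor beads (10 ug/mL final) added, 30 min dark.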
Each line names hits and unclear results; the compound was inactive in the other large screens; ! = a repeat was not active. Calls come from the whole dose curve; as a rule, active = well fitted inhibition curve with a large enough effect; inconclusive = small, poorly fitted or top-dose-only effect; inactive = no such curve, though single readings can be large or run the other way.

Cc1c(C=O)c(Cl)n(C)c(=O)c1C#N	G9a block 40µM, BAZ2B inh 56µM, JMJD2A Tudor inh 79µM
Cn1c(CNC(=O)c2ccco2)nnc1SCCOc1ccccc1	none (no result: L3MBTL1 block)
C=CCOc1ccc(/C(O)=C2\C(=O)C(=O)N(CCOC)C2c2cccnc2)cc1 (configuration not stated)	BAZ2B inh inconclusive, JMJD2A Tudor inh inconclusive
CCN(CC)S(=O)(=O)c1ccc(Cl)c(C(=O)Nc2cc(C)nn2-c2ccccc2C(F)(F)F)c1	none (no result: JMJD2A Tudor inh, HP1b chromo inh)
Cc1cccc(C(=O)NC(=S)NCc2ccccc2)c1	none (no result: G9a block, BAZ2B inh, L3MBTL1 block)
Cc1cc(C)nc(SCC(=O)Oc2ccc3oc(=O)cc(C)c3c2)n1	G9a block 50µM
O=C(Nc1cccc(NC(=O)c2cccc(F)c2)n1)c1cccc(F)c1	G9a block inconclusive (no result: L3MBTL1 block)
Cc1cc(=O)[nH]c(N/N=C/C(C)c2ccccc2)n1 (configuration not stated)	G9a block 15.8µM, JMJD2A Tudor inh 1.12µM
O=C1CCCC2=C1C1(CCC1)N=C(Nc1nc3ccccc3o1)N2	none (no result: G9a block, BAZ2B inh, HP1b chromo inh, L3MBTL1 block)
COc1ccccc1NC(=O)C1=C(C)Nc2nc(SCc3ccccc3)nn2C1c1cccs1 (configuration not stated)	G9a block inconclusive (no result: L3MBTL1 block)
CC(C)(C)c1ccc(C(=O)NC(=S)NCC2CCCO2)cc1 (configuration not stated)	G9a block 40µM
CC(=O)N1CCc2c(sc3c2c(=O)n(-c2ccccc2Cl)c(=O)n3C)C1	none (no result: L3MBTL1 block)
COc1ccc(Cn2ccnc2)cc1[N+](=O)[O-]	none
COc1ccc(NCc2nnc(SCc3ccc(Cl)cc3)n2-c2ccccc2)cc1	G9a block inconclusive, BAZ2B inh 22µM, JMJD2A Tudor inh 45µM, HP1b chromo inh inconclusive, L3MBTL1 block inconclusive
CCC(=O)Nc1nnc(S(=O)(=O)N2CCCCCC2)s1	G9a block 10µM!, BAZ2B inh 7.1µM!, JMJD2A Tudor inh 11µM!, HP1b chromo inh inconclusive
Cc1cc2ccccn2c1C(=O)c1cccc([N+](=O)[O-])c1	G9a block 40µM, BAZ2B inh inconclusive, HP1b chromo inh inconclusive (no result: L3MBTL1 block)
CCc1cccc(C)c1NC(=O)c1cc(S(=O)(=O)N(Cc2ccc(C(=O)OC)cc2)Cc2ccc(OC)c(OC)c2)ccc1F	none (no result: L3MBTL1 block)
O=c1[nH]c(=S)[nH]c2c1C(c1ccc(Br)cc1)c1c([nH]c(=S)[nH]c1=O)O2	G9a block 1.6µM, BAZ2B inh 22µM, JMJD2A Tudor inh inconclusive, HP1b chromo inh 32µM (no result: L3MBTL1 block)
COc1ccc(OC)c(NC(=O)CCn2c(=S)[nH]c3ccccc3c2=O)c1	none (no result: L3MBTL1 block)
CC1Cc2ccccc2N1Cc1cccc([N+](=O)[O-])c1 (configuration not stated)	G9a block 14µM, BAZ2B inh 13µM, JMJD2A Tudor inh 35µM, HP1b chromo inh 32µM (no result: L3MBTL1 block)
CCCCN(CC)Cc1ccc(CNC(=S)Nc2c(C)cc(C)cc2C)o1	G9a block inconclusive (no result: L3MBTL1 block)
COC(=O)c1cc(NC(=O)Cn2ncc3c([nH]c4ccccc43)c2=O)cc(C(=O)OC)c1	none (no result: L3MBTL1 block)
CCO/C=C1\C(=O)N(c2ccccc2)C(=O)c2ccccc21	G9a block 25.1µM, BAZ2B inh inconclusive
Cc1ccc(/C(O)=C2\C(=O)C(=O)N(CC(C)O)C2c2ccccn2)cc1 (configuration not stated)	JMJD2A Tudor inh 35µM (no result: G9a block)
N=C(N)N1CCc2ccccc21	none
COc1ccccc1CNC(=O)CCCN1C(=O)CSc2c1c(C)nn2-c1ccccc1	none (no result: L3MBTL1 block)
CN(CCc1cn[nH]c1)C(=O)CC1C(=O)NCCN1Cc1ccccc1C(F)(F)F (configuration not stated)	G9a block 45µM
CCOC(=O)C1=C(C)Nc2ncnn2C1c1ccc(N(C)C)cc1 (configuration not stated)	G9a block inconclusive, JMJD2A Tudor inh inconclusive
COc1cc(/C=N/N2C(C)CCCC2C)cc(OC)c1O (configuration not stated)	G9a block inconclusive (no result: L3MBTL1 block)
COc1ccccc1-n1nc(-c2ccccc2)c2cnc3cc(C(F)(F)F)ccc3c21	none (no result: BAZ2B inh, L3MBTL1 block)
COc1cccc(/C=C2/Sc3ccc(C(=O)NCCCN4CCCC4)cc3NC2=O)c1	BAZ2B inh inconclusive (no result: L3MBTL1 block)
CCOC(=O)c1c(NC(=O)CSc2cn(CCNC(=O)c3ccc(OC)c(OC)c3)c3ccccc23)sc2c1CCCC2	none (no result: L3MBTL1 block)
Cc1cncn1CCc1nc2c3ccccc3nc(SCC(=O)Nc3cccc(Cl)c3)n2n1	G9a block 14µM, BAZ2B inh 11µM!, JMJD2A Tudor inh inconclusive
C#CCOCCOCCOCCNc1nc(N2CCN(C(=O)CCCCCCCCCCNC(=O)Cn3cc(CCCCCN)nn3)CC2)nc(N2CCN(C(=O)CCCCCCCCCCNC(=O)[C@H](CO)n3cc(CCCCCN)nn3)CC2)n1	BAZ2B inh inconclusive, JMJD2A Tudor inh inconclusive
CCCN1C2=C(C(=O)CC(C)(C)C2)C(c2ccc(F)cc2)C2=C1c1ccccc1C2=O (configuration not stated)	G9a block 11.2µM, BAZ2B inh inconclusive, HP1b chromo inh inconclusive (no result: L3MBTL1 block)
Cc1ccc(NC(=O)CSc2nc3ccccc3c3nc(CCn4c(C)nc5ccccc54)nn23)cc1F	none (no result: L3MBTL1 block)
Cc1ccccc1C(=O)NNC(=S)NC(=O)c1ccc(Cl)cc1Cl	G9a block inconclusive (no result: L3MBTL1 block)
CC(C)NCC(O)COc1ccc(CCOCC2CC2)cc1 (configuration not stated)	G9a block 35µM!
COc1cc(N=Nc2ccc(C)cc2S(N)(=O)=O)c(C)cc1N	JMJD2A Tudor inh 6.3µM, HP1b chromo inh 20µM (no result: G9a block, BAZ2B inh, L3MBTL1 block)
O=C(CCN1C(=O)/C(=C/c2cccs2)SC1=S)Nc1cccc(C(=O)O)c1	G9a block 50µM, BAZ2B inh 50µM (no result: L3MBTL1 block)
COc1ccc(/C(O)=C2/C(=O)C(=O)N(CCN3CCOCC3)C2c2ccc(C)cc2)cc1 (configuration not stated)	G9a block 45µM
Cc1ccc(C2NC(=O)c3c(sc(C)c3C)N2)c(O)c1 (configuration not stated)	G9a block 32µM (no result: L3MBTL1 block)
Cc1csc(NC(=O)CSc2sc3c(O)cc(=O)[nH]c3c2C#N)n1	G9a block 50µM, BAZ2B inh inconclusive (no result: L3MBTL1 block)
COc1ccc(N2CCN(C(c3ccccc3OC)c3nnnn3Cc3ccco3)CC2)cc1 (configuration not stated)	G9a block inconclusive, BAZ2B inh 40µM, JMJD2A Tudor inh 50µM (no result: L3MBTL1 block)
O=C1C(=O)N(CCc2c[nH]c3ccccc23)C(c2cccnc2)/C1=C(/O)c1ccccc1 (configuration not stated)	G9a block 50µM (no result: JMJD2A Tudor inh, HP1b chromo inh)
NCCC(=O)Nc1cccc(-c2nn3c(=O)cc(N4CCNCC4)nc3s2)c1	none (no result: G9a block, BAZ2B inh, HP1b chromo inh, L3MBTL1 block)
CCC1(c2ccccc2)NC(=O)N(CC(=O)NNC(=O)c2ccc(F)cc2)C1=O (configuration not stated)	G9a block 6.3µM
COc1ccc(-c2cn3cccnc3n2)cc1NC(=O)c1ccccc1C(F)(F)F	none (no result: L3MBTL1 block)
CC(=O)c1ccc(NC(=O)C(Cc2ccccc2)NS(=O)(=O)c2ccc3c(c2)CCC(=O)N3)cc1 (configuration not stated)	none (no result: L3MBTL1 block)
CCOc1cccc(-c2c(C(=O)N/N=C(\C)c3ccccn3)nnn2-c2nonc2N)c1	BAZ2B inh 12.6µM, JMJD2A Tudor inh 25.1µM (no result: G9a block, L3MBTL1 block)
O=C(c1cccs1)N1CCN(Cc2cccc([N+](=O)[O-])c2)CC1	G9a block 11µM, BAZ2B inh 28µM, JMJD2A Tudor inh 20µM, HP1b chromo inh inconclusive
